VP16 counter: Gal4-VP16 reporter inhibition counter-screen. actives 3.5% (n = 310,000). Potency, µM (titrated, usually from 53.6 µM), for the others: top-dose activity, negative = inhibition, actives largely listed as inhibitors. Drosophila S2 Gal4-VP16 UAS-luciferase, luminescence, 20 h;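 note: Gal4-VP16 expression switched on by copper sulfate through the metallothionein promoter; potency is the fitted concentration of half-maximal effect; % is set by controls: 0 for no effect and ±100 for the full control effect; nearly all actives have a fitted effect of over 50% in size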
Giardia kill: kills Giardia lamblia; Giardia lamblia trophozoite viability; actives 0.15% (n = 340,000); AID 540267; activity change, % at 7.66 µM, hits read low; in the data active = activity change below about -80%; inconclusive = between about -30% and that limit;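 note: parasites exposed to compound for two days anaerobically before the ATP read; % is set by controls: 0 for no effect and ±100 for the full control effect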
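Compounds were tested on trophozoites seeded at 100 cells/well and held 48 hrs at 37 deg C anaerobically. An ATP-based luminescent kit measured the remaining live cells.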
MCF10A rereplic: induces DNA re-replication in MCF 10a normal breast cells | MCF 10A DNA re-replication, Hoechst nuclear intensity, 48 h | AID 624296 | Potency, µM (series often up to 46.1 µM), without a hit: at the top dose activity, positive = re-replication, usual class: activators | actives 2.9% (n = 350,000); note: potency is the fitted concentration of half-maximal effect; % of control where 0% means no effect; nearly all actives have a fitted effect of over 50% in size
RORg inh: inhibitors of mouse ROR gamma transcriptional activity; Potency, µM (highest dose often 53.6 µM), for the others: top-dose activity change, negative = inhibition, most hits filed as inhibitors; actives 5.4% (n = 310,000); P51450; Drosophila S2 Gal4-RORgamma UAS-luciferase reporter, 20 h; note: potency is the fitted concentration of half-maximal effect; % is set by controls: 0 for no effect and ±100 for the full control effect; nearly all actives have a fitted effect of over 60% in size
Target sequence (P51450 whole entry, looked up, the tested form may be a part): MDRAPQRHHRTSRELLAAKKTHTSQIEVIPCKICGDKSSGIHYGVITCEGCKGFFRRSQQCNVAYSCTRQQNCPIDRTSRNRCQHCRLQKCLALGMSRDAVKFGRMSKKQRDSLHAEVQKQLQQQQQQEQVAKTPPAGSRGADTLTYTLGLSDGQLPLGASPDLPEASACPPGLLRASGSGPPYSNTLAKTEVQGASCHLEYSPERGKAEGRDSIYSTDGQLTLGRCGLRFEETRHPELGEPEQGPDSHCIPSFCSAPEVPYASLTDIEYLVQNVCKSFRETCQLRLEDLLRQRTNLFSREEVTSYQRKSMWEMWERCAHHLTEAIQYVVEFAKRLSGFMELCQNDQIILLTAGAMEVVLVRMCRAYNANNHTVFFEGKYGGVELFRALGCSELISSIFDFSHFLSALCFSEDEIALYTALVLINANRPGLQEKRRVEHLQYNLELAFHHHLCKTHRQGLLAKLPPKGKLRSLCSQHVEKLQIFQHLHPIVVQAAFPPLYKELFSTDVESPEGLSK
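A Gal4/UAS one-hybrid system in insect cells: metallothionein-promoter Gal4–ROR gamma fusion plus Photinus luciferase reporter. Copper sulfate 700 uM final, 20 hr ambient incubation, luminescent detection after 10 min with reagent.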
Chronic BCR inh: chronic active BCR signaling inhibition; ABC-DLBCL IkBa-CBG/CBR reporter, luminescence ratio, 4 h; Potency, µM (titrated, usually from 46.1 µM), for the others: top-dose activity change, negative = inhibition, usual class: inhibitors; actives 0.05% (n = 340,000); active = well fitted inhibition curve with a large enough effect in the signal ratio, with a control signal flat, not every such curve was filed as active; inconclusive = small, poorly fitted or top-dose-only effect, or effect the other way, or a change in a side signal; the % refers to the signal ratio;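 note: potency is the fitted concentration of half-maximal effect; plate controls were basal doxycycline-induced cells for no effect and cells given 10 µM MG132 for full effect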
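Cell line TMD8 (human ABC DLBCL), stably expressing tet-inducible CBG68-IkBa fusion and CBR; IMDM/0.5% FBS; cpd up to 46 uM; dox induction, 4 h, 37C/5% CO2; dual luminescence; green/red ratio; MG132 control.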
SW480 rerep: DNA re-replication induction in SW480 cells. SW480 DNA re-replication, Hoechst DNA content imaging, 48 h. Potency, µM (titrated, usually from 46.1 µM), inactives show at the highest dose re-replication activation, most hits filed as activators. actives 1.8% (n = 340,000); note: potency is the fitted concentration of half-maximal effect; % of control where 0% means no effect; nearly all actives have a fitted effect of over 55% in size
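Quantitative HTS format with DMSO vehicle controls; 48 hr drug incubation at 37 C, then 40 min Hoechst staining and scanning imager measurement at 405 nm excitation.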
The depositor's hits bear a star; ? = inconclusive; · = no result shown; [ ] = remark or other dose. In the library only some 8.3% were active in any assay of this set; here they are far more common. Unless noted, calls come from the whole dose curve; as a rule, active = well fitted curve in the direction sought with a large enough effect; inconclusive = small, poorly fitted or top-dose-only effect, or another doubt; inactive = no such curve, though single readings can be large; an effect the other way counts as inactive or inconclusive.

SMILES	VP16 counter	Giardia kill	MCF10A rereplic	RORg inh	Chronic BCR inh	SW480 rerep
O=C(Cc1ccccc1)NCCC1=CCCCC1	-6%	5	?	18%	0%	-8%
C=CCNC(=O)C(=O)NCCOc1ccccc1Cl	-5%	4	?	22%	5%	21µM*
CC1CCCC(NC(=O)CNCc2ccccc2F)C1C (centres undefined)	6%	-3	-2%	5%	2%	-5%
NC(=S)n1[nH]c(-c2ccc([N+](=O)[O-])cc2)c(N=Nc2ccc(O)cc2)c1=O	-4%	-1	11%	1%	-6%	-17%
CC1=CCC2C(=O)N(c3cccc(C(=O)Nc4ccccc4Cl)c3)C(=O)C2C1 (centres undefined)	0%	-14	-2%	-10%	1%	1%
Cc1cc(C(F)(F)F)c(C#N)c(=O)[nH]1	-5%	-3	-1%	-32%	4%	-1%
COC(=O)[C@@H]1C[C@]2(OC(=O)c3ccccc3)C=CC(=O)C[C@@H]2N1C(=O)OCc1ccccc1	?	7	16µM*	?	?	21µM*
Cc1cc(-c2cc(-c3ccccc3)on2)nc(NCC2CC2)n1	9%	5	18µM*	-24%	?	1%
O=C(NNS(=O)(=O)c1ccccc1[N+](=O)[O-])c1cccc(Cl)c1	-15%	-6	1%	-18%	2%	0.52µM*
CC(CC(=O)NCc1ccc(Cl)cc1)CC1=NS(=O)(=O)c2ccccc2N1 (centres undefined)	·	·	·	·	0%	·
CC(NC(=O)CCl)c1ccccc1Br (centres undefined)	-4%	6	?	20%	?	?
N#Cc1ccc(/C=C/C(=O)c2ccccc2)cc1	?	-19	21µM*	-79%	?	0%
CCOC(=O)C1=C(C)Nc2ncnn2C1/C=C/c1ccccc1 (centres undefined)	5%	-5	63%	-39%	·	?
CCN1CCN(Cc2ccc(NC(=O)c3cc(NC(=O)c4nccnc4N)cc(OC)c3)cc2C(F)(F)F)CC1	3%	-19	?	-41%	?	-3%[9.22 µM]
CN(C)S(=O)(=O)c1cccc(NC(=S)N/N=C/c2cccc(O)c2)c1	?	-9	5%	8.9µM*	?	-1%
O=S(=O)(Nc1ccc(S(=O)(=O)Nc2nccs2)cc1)c1ccc2c(c1)OCCO2	9%	-4	21µM*	-1%	3%	?
COC(=O)CC1C(=O)NCCN1C(=S)NC(=O)C(c1ccccc1)c1ccccc1 (centres undefined)	16µM*	-5	1%	10µM*	10%	-1%
CCOc1ccc(NC(=O)NNC(=O)c2cccnc2)cc1	0%	12	0%	-11%	11%	-2%
COc1cccc(-c2nc(CS(=O)(=O)CC(=O)NCC(C)c3ccccc3)c(C)o2)c1 (centres undefined)	?	-20	8%	45%	3%	?
C=C[C@@H]1c2cc(C)ccc2N(S(=O)(=O)c2ccc(C)cc2)[C@H](c2ccc(OC(C)=O)cc2)C1(C#N)C#N	·	17	3.3µM*	·	-9%	21%
Cc1ccnc(SCc2cc(=O)c(OC(=O)c3ccco3)co2)n1	-1%	29	-4%	0%	-19%	-3%
O=C(CCCn1c(=S)[nH]c2ccsc2c1=O)Nc1ccc2c(c1)OCO2	-19%	-6	0%	13µM*	-5%	-4%
O=C(c1cccnc1)N1CCN(C/C=C/c2ccccc2)CC1	4%	0	6%	22%	-3%	-9%
N/C(=N\OC(=O)c1cccc2ccccc12)c1ccc(Br)cc1	5µM*	-1	4%	10µM*	6%	10%
O=C(NC(=O)c1ccc(Cl)cc1)Nc1cc(N2CCCCC2)ncn1	·	-6	-2%	·	·	1%
SMILES	VP16 counter	Giardia kill	MCF10A rereplic	RORg inh	Chronic BCR inh	SW480 rerep
Cc1ccccc1NC(=O)c1[nH]cnc1C(=O)NN	4%	-24	2%	-18%	3%	0%
COc1ccccc1NC(=S)NC(=O)C1CC1	?	-6	4%	13µM*	?	-5%
O=C(CNC(=O)[C@@H]1Cc2ccccc2CN1)NCc1ccco1	-6%	-14	-2%	2%	0%	-9%
O=C(C1=NNCC1c1ccccc1)C1CO1 (centres undefined)	5%	-15	23µM*	-8%	1%	16µM*
CCCC(=O)NC(c1ccco1)c1c(O)ccc2ccccc12 (centres undefined)	11%[0.365 µM]	-9	?	1%	-16%	2%
CC(C)(C)c1ccc(C(=O)NC(=S)NNC(=O)COc2ccccc2)cc1	2.8µM*	-4	20%	2.5µM*	-2%	-14%
Cc1ccc(C(=O)N/N=C/c2c(O)ccc3ccccc23)cn1	7.1µM*	10	24%	5µM*	?	25%
CC1CCCCN1C(=O)CCS(=O)(=O)c1cc2c(cc1Cl)NC(=O)CO2 (centres undefined)	3%	14	4%	-17%	-8%	1%
C=C(C)CN1C(=O)C2(OCCO2)c2ccccc21	-6%	-8	-2%	1%	1%	-16%
CC(=O)c1ccc(-n2c(=O)[nH]c(=O)c3c(N)c(C(=O)c4ccc(Cl)cc4)sc32)cc1	?	-10	?	-3%	?	18µM*
CC(=O)c1c(N2CCN(c3ccccc3)CC2)nc(=S)n(-c2ccccc2)c1C	1%	-7	21µM*	14%	1%	13%
CC1(C)CCc2cc(CN3CCN(c4ccccn4)CC3)ccc2O1	3%	-16	?	-6%	-7%	3%
CCc1ccc(-c2cc(C)no2)cc1S(=O)(=O)NCCc1ccccc1	?	2	?	?	7%	?
NC(=O)CC(NC(=O)c1ccccc1)c1ccc(N2CCC(Cc3ccccc3)CC2)c([N+](=O)[O-])c1 (centres undefined)	11µM*	11	?	?	?	10%
O=C(CN1C(=O)c2ccccc2S1(=O)=O)c1ccc(OC(F)F)cc1	10µM*	-7	1%	13µM*	-1%	2%
Cc1ccccc1Oc1nc(-c2ccccn2)nc2ccccc12	1.3µM*	-29	14%	0.32µM*	-22%	1%
COc1ccc(-c2c(-c3ccc(OC)c(C)c3O)n[nH]c2C)cc1	11µM*	3	?	11µM*	?	3%
CC(=O)N1CCC[C@@]2(CCN(c3ccncc3)C2)C1	-11%	·	·	-10%	·	·
